From the supplement of paper PMC11732987, “Enantioselective OTUD7B fragment discovery through chemoproteomics screening and high-throughput optimisation” (Communications Chemistry, 2025)
Values without a mark were called inactive.

Tests used:
Experiment in all cases: log2 ratio of Biotin-Ahx-Ub-VS probe labelling (compound/DMSO); higher = less target engagement, active = hit call of the paper (q ≤ 0.05, log2 ratio ≤ -1)
Details in all cases: treatment time: 3 h
[1] = compound: CN(Cc1cccc(Br)c1)C(=O)CCl
In short: (§1)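 Compound at 50 or 200 µM, or DMSO, was applied for 3 h in triplicate to HEK293T lysate (495 µg per sample, Tris/CHAPS/IGEPAL buffer with protease inhibitors), after which Biotin-Ahx-Ub-VS was added at 0.5 µM final for 1 h. The labelled DUBs were pulled down with NeutrAvidin, digested with LysC and trypsin, and run by diaPASEF LC-MS/MS. Ratios are averaged base-two logs of compound over DMSO from median-normalised label-free quantities by unpaired t-test, counting only proteins with at least 2 unique peptides.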

[2] = compound: CN(Cc1cccc(OCc2ccccc2C)c1)C(=O)CCl
In short: as §1

[3] = compound: CN(Cc1ccccc1)C(=O)CCl
In short: as §1

[4] = compound: COc1ccc(CN(C)C(=O)CCl)cc1
In short: as §1

[5] = compound: COc1cccc(CN(CCCc2ccccc2)C(=O)CCl)c1
In short: as §1

[6] = compound: ClCC(=O)N1CCc2cc(Cl)c(Cl)cc2C1
In short: as §1

[7] = compound: ClCC(=O)N1CCc2nc(ncc2C1)-c1ccccc1
In short: as §1

[8] = compound: ClCC(=O)N1CCc2nocc2C1
In short: as §1

[9] = compound: ClCC(=O)N1CCc2scc(Br)c2C1
In short: as §1

[10] = compound: ClCC(=O)NC(C1CCCC1)c1cccs1
In short: as §1

[11] = compound: ClCC(=O)NC1CCCc2ccccc12
In short: as §1

[12] = compound: ClCC(=O)NC1CCOc2ccc(Cl)cc12
In short: as §1

[13] = compound: ClCC(=O)NC1CCSc2ccccc12
In short: as §1

[14] = compound: ClCC(=O)N[C@H]1CCCc2ccccc12
In short: as §1

[15] = compound: Fc1ccc(N2CCN(c3nc4c(CN(C(CCl)=O)CC4)cn3)CC2)cc1.Cl.Cl
In short: as §1

Sequence of UniProt Q9Y4E8 (Q9Y4E8 whole entry): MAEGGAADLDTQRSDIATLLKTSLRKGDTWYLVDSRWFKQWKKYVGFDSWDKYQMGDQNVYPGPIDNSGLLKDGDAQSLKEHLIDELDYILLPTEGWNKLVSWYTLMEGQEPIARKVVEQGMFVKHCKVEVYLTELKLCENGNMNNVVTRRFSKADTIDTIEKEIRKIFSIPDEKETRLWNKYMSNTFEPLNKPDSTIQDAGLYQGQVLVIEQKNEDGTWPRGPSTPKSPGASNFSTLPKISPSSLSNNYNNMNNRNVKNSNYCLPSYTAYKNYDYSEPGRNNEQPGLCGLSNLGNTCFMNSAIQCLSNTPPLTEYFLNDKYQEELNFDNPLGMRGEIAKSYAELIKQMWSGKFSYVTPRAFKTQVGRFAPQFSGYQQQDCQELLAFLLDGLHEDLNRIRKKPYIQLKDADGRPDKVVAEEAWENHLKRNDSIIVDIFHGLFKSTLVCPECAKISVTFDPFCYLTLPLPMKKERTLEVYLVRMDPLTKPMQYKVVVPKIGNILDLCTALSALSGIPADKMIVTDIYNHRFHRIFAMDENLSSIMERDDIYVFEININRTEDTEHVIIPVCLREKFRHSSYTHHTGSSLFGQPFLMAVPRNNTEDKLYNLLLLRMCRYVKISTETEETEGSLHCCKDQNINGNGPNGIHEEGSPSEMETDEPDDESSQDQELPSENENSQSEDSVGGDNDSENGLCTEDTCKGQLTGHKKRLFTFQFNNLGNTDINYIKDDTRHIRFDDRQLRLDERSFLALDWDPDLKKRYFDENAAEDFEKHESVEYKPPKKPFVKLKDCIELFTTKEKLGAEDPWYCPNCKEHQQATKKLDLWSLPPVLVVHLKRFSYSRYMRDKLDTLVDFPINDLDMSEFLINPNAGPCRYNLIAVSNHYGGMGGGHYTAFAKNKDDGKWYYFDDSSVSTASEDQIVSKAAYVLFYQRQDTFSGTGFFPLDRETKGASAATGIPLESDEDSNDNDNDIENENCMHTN
Sequence of UniProt Q96FW1 (Q96FW1 whole entry): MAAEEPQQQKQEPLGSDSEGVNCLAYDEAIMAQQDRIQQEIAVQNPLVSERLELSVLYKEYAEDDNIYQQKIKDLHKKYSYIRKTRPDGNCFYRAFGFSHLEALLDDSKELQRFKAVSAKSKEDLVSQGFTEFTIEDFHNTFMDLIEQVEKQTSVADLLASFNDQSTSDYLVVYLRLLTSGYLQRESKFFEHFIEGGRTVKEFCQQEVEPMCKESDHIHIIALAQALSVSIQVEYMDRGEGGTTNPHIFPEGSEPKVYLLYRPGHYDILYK
Sequence of UniProt P51784 (P51784 whole entry): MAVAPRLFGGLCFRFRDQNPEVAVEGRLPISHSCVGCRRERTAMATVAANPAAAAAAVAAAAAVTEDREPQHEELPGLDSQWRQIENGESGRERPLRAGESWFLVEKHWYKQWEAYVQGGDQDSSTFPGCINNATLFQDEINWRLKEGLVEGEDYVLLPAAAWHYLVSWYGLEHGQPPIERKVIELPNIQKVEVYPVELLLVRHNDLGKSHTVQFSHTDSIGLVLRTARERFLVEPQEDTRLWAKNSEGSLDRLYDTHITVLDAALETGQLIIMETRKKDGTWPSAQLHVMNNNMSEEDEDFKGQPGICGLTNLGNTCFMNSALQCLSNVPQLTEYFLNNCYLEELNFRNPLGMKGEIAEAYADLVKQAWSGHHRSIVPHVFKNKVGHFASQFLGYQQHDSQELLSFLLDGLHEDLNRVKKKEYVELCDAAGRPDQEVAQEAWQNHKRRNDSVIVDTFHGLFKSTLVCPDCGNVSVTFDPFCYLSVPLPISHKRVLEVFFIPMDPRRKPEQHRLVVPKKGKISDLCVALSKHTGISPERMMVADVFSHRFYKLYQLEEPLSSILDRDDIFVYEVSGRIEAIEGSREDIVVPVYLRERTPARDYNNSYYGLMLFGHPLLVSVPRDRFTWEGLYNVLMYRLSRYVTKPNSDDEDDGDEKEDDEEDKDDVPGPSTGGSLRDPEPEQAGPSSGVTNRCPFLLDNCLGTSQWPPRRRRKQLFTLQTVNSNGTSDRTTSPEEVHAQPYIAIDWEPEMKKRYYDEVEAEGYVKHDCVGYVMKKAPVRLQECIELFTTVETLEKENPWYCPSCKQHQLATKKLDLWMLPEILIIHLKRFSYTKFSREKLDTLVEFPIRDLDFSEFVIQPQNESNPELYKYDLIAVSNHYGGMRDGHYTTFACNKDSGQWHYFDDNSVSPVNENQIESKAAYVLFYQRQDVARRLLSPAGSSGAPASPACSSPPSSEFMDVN
Sequence of UniProt O00487 (O00487 whole entry): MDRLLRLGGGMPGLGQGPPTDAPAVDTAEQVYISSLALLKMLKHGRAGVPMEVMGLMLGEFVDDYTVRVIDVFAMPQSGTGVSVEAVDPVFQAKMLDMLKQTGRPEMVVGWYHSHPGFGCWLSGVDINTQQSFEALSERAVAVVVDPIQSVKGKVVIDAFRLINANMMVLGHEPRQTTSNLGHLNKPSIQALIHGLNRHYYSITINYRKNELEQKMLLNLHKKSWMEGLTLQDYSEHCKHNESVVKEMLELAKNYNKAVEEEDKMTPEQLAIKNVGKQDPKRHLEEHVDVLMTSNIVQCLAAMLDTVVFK

Target	log2 ratio of Biotin-Ahx-Ub-VS probe labelling ([1]; compound concentration: 50uM)	log2 ratio of Biotin-Ahx-Ub-VS probe labelling ([1]; compound concentration: 200uM)	log2 ratio of Biotin-Ahx-Ub-VS probe labelling ([2]; compound concentration: 50uM)	log2 ratio of Biotin-Ahx-Ub-VS probe labelling ([2]; compound concentration: 200uM)	log2 ratio of Biotin-Ahx-Ub-VS probe labelling ([3]; compound concentration: 50uM)	log2 ratio of Biotin-Ahx-Ub-VS probe labelling ([3]; compound concentration: 200uM)	log2 ratio of Biotin-Ahx-Ub-VS probe labelling ([4]; compound concentration: 50uM)	log2 ratio of Biotin-Ahx-Ub-VS probe labelling ([4]; compound concentration: 200uM)	log2 ratio of Biotin-Ahx-Ub-VS probe labelling ([5]; compound concentration: 50uM)	log2 ratio of Biotin-Ahx-Ub-VS probe labelling ([5]; compound concentration: 200uM)	log2 ratio of Biotin-Ahx-Ub-VS probe labelling ([6]; compound concentration: 50uM)	log2 ratio of Biotin-Ahx-Ub-VS probe labelling ([6]; compound concentration: 200uM)	log2 ratio of Biotin-Ahx-Ub-VS probe labelling ([7]; compound concentration: 50uM)	log2 ratio of Biotin-Ahx-Ub-VS probe labelling ([7]; compound concentration: 200uM)	log2 ratio of Biotin-Ahx-Ub-VS probe labelling ([8]; compound concentration: 50uM)	log2 ratio of Biotin-Ahx-Ub-VS probe labelling ([8]; compound concentration: 200uM)	log2 ratio of Biotin-Ahx-Ub-VS probe labelling ([9]; compound concentration: 50uM)	log2 ratio of Biotin-Ahx-Ub-VS probe labelling ([9]; compound concentration: 200uM)	log2 ratio of Biotin-Ahx-Ub-VS probe labelling ([10]; compound concentration: 50uM)	log2 ratio of Biotin-Ahx-Ub-VS probe labelling ([10]; compound concentration: 200uM)	log2 ratio of Biotin-Ahx-Ub-VS probe labelling ([11]; compound concentration: 50uM)	log2 ratio of Biotin-Ahx-Ub-VS probe labelling ([11]; compound concentration: 200uM)	log2 ratio of Biotin-Ahx-Ub-VS probe labelling ([12]; compound concentration: 50uM)	log2 ratio of Biotin-Ahx-Ub-VS probe labelling ([12]; compound concentration: 200uM)	log2 ratio of Biotin-Ahx-Ub-VS probe labelling ([13]; compound concentration: 50uM)	log2 ratio of Biotin-Ahx-Ub-VS probe labelling ([13]; compound concentration: 200uM)	log2 ratio of Biotin-Ahx-Ub-VS probe labelling ([14]; compound concentration: 50uM)	log2 ratio of Biotin-Ahx-Ub-VS probe labelling ([14]; compound concentration: 200uM)	log2 ratio of Biotin-Ahx-Ub-VS probe labelling ([15]; compound concentration: 50uM)	log2 ratio of Biotin-Ahx-Ub-VS probe labelling ([15]; compound concentration: 200uM)
USP15 (UniProt Q9Y4E8)	-0.321	-0.664	-0.611	-0.533	-0.368	-0.462	-0.242	-0.334	-0.289	-0.43	-0.407	-1.85 (active)	-0.105	-1.06 (active)	-0.404	-0.641	-0.779	-1.88 (active)	0.0422	-0.0218	-0.0996	-0.0168	-0.328	-0.255	0.00954	-0.189	-0.0873	-0.249	-0.441	-1.58 (active)
UniProt O00487	-0.27	-0.709	-0.154	-0.202	-0.0192	0.243	-0.0826	-0.0205	0.102	0.0842	-0.325	-0.335	-0.128	0.13	-0.239	-0.187	-0.175	-0.724	-0.101	-0.0832	-0.451	-0.117	-0.207	0.0311	0.124	-0.15	-0.0195	-0.0757	0.285	0.135
OTUB1 (UniProt Q96FW1)	0.0635	0.0164	-0.366	0.0592	-0.0602	-0.159	-0.0667	-0.232	-0.125	-0.389	0.182	-0.161	-0.0139	-0.309	-0.139	-0.129	0.0181	-0.0887	0.00867	-0.00015	-0.212	-0.0215	-0.31	-0.319	0.00122	-0.246	0.0292	-0.0965	0.0783	-0.137
UniProt P51784	0.019	-0.0885	-0.394	-0.417	-0.135	-0.305	-0.149	-0.291	-0.0998	-0.339	0.125	-0.807	0.0941	-0.284	-0.0884	-0.403	-0.0183	-0.573	0.0513	-0.0659	0.0554	0.032	-0.0759	-0.235	0.214	-0.104	0.124	-0.322	0.0256	-1.01 (active)
